About 79,000 compounds went through this panel and 15% of them were active in at least one assay; those are over-represented in the sample as a whole. Values without a mark were called inactive. Activity calls are given as the source filed them. Rule as the data show it: active = growth inhibition above about 70%; inactive = the rest.
Assay: NCI Yeast Anticancer Drug Screen. Data for the rad50EPP+ strain (AID 151);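 also: 0% = growth of vehicle-treated control cultures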
Conditions: S. cerevisiae rad50 mutant strain, hits give high values
Procedure: Growth inhibition of yeast strains with defined genetic alterations is measured as a screen for potential anti-cancer activity. Selected strains with alterations in DNA damage repair or cell cycle control were exposed to compounds and growth inhibition was measured relative to vehicle treated controls. The strain used in this assay is rad50EPP+

Row | SMILES | growth inhibition (at 1.2 µM) | growth inhibition (at 3.7 µM) | growth inhibition (at 11.0 µM) | growth inhibition (at 33.0 µM) | growth inhibition (at 100.0 µM)
1 | C[N+]1(CCCl)CC[N+](C)(CCCl)CC1 (stereo not given) | 0% | 0% | 2% | 7% | 56%
2 | O=C(O)C1C2CCC(C2)C1c1ccccc1 (stereo not given) | -1% | -2% | -2% | -2% | -3%
3 | O=[N+]([O-])c1cc(S(=O)(=O)F)ccc1Cl | 13% | 20% | 47% | 82% (active) | 99% (active)
4 | O=C(O)C1C2C=CC(C2)C1c1ccccc1 (stereo not given) | -6% | -8% | -6% | -5% | 0%
5 | NC1=NCC(c2ccc(Cl)cc2)O1 (stereo not given) | -2% | 0% | 0% | 4% | 4%
6 | CC1=C(O)C(=O)C=C2C1=CC=C1[C@@]2(C)CCC2(C)[C@@H]3C[C@@H](C)C(=O)C[C@]3(C)CC[C@]12C (stereo not given in full) | 9% | 12% | 29% | 32% | 59%
7 | Nc1nc(N)c2c(Cl)c(CNc3ccc(C(=O)NC(CC(=O)O)C(=O)O)cc3)ccc2n1 (stereo not given) | 10% | 6% | 13% | 17% | 41%
8 | CSC(=Nc1ccccc1)N(c1ccccc1)c1nc(=[N+](C)C)ss1 | -1% | -5% | 23% | 87% (active) | 97% (active)
